An excerpt weighted towards active compounds, which were near 5.9% of everything screened.
ALR H2O2 inh: blocks human ALR sulfhydryl oxidase activity; hit rate 3.8% among 290,000; inhibition, % (test concentration not listed); P55789; purified ALR, DTT oxidation, H2O2 HRP-luminol luminescence;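 active means mean replicate inhibition above about 79%, with every replicate also reaching it, limit read from the data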
ABHD5-PLIN5 inh: blocks binding of human ABHD5 to perilipin-5 | hit rate 0.78% among 360,000 | Q00G26+Q8WTS1 | Split G. princeps luciferase complementation, luminescence, 4 h | inhibition, % at 4 µM;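 active means inhibition above the mean inhibition across every tested compound plus 3 SD, cut at about 22% in these data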;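 further: 0% = DMSO only wells and the 100% control is not disclosed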
rCAG binder: binds r(CAG) RNA repeats; r(CAG) RNA repeat, TO-PRO-1 dye displacement fluorescence; inhibition, % at 3 µM; hit rate 1.3% among 370,000; AID 651821;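 active means inhibition above the plate cutoff, the mean of all test compounds on that plate plus 3 SD, cut at about 35% in these data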;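 further: 0% = DMSO alone and 100% = 100 µM mitoxantrone as full dye displacement; higher means more dye released from RNA so lower well fluorescence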
LANA-H2B inh: blocks KSHV LANA binding to histone H2A/H2B. inhibition, % (test concentration not listed). hit rate 0.6% among 320,000. AID 2629. cell-free LANA-H2A/H2B peptide, fluorescence polarization; in the data active means inhibition mostly above about 10%, no sharp cut-off; inactive means mostly below about 6.7%
Rtt109 HAT inh: blocks Candida albicans Rtt109/Vps75 acetyltransferase activity; purified Rtt109/Vps75, ThioGlo CoA-SH fluorescence, 4 h; AID 540336; inhibition, % at 34.9 µM; hit rate 0.16% among 330,000; Q5AAJ8;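 active means inhibition of at least 50% in every replicate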
Target sequence (Q5AAJ8 whole entry, looked up): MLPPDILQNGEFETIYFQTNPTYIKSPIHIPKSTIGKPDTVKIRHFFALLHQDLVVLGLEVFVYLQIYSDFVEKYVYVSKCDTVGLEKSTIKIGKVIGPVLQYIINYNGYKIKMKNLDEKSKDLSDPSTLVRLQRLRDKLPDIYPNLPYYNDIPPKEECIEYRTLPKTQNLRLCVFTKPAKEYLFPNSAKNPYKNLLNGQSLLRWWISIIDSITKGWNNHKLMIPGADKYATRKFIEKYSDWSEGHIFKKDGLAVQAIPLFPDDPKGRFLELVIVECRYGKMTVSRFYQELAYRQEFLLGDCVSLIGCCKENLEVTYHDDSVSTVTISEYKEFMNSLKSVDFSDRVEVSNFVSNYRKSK
PRMT1 inh: blocks human protein arginine methyltransferase 1; inhibition, % at 2.79 µM; Q99873; recombinant PRMT1, activity-based probe fluorescence polarization; hit rate 1.3% among 370,000;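 active means inhibition above about 21% made by adding two undisclosed values, limit read from the data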
rCAG binder conf: r(CAG) RNA repeat binding, confirmation; TO-PRO-1 dye displacement fluorescence; inhibition, % at 3 µM; hit rate 70% among 4,300; AID 652065; shares compounds with rCAG binder;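 active means inhibition above a per-plate cutoff, the mean inhibition of sample wells plus 3 SD, cut at about 35% in these data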;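 further: loss of TO-PRO-1 fluorescence as compound displaces dye from 1x1 AA loop RNA; 0% = DMSO only wells and 100% = 100 µM mitoxantrone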
DNA CAG counter: counter-screen for rCAG RNA binders: DNA CAG dye complex inhibitors; shares compounds with rCAG binder; d(CAG) DNA oligo TO-PRO-1 dye displacement, fluorescence; inhibition, % at 3 µM; hit rate 94% among 4,300;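 active means inhibition above its plate's cutoff, the mean test-well inhibition plus 3 SD, cut at about 4.8% in these data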;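 further: 0% = DNA dye mix with DMSO and 100% = 100 µM mitoxantrone; hits displace the dye from DNA and so lower well fluorescence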
The depositor's hits bear a star; . = no result shown; ! = a repeat was not active.

SMILES	ALR H2O2 inh	ABHD5-PLIN5 inh	rCAG binder	LANA-H2B inh	Rtt109 HAT inh	PRMT1 inh	rCAG binder conf	DNA CAG counter
Cc1cc(OCC(=O)N[C@@H](Cc2ccccc2)C(=O)O)c2c3c(c(=O)oc2c1)CCCC3	-13	0	46*	-1	-5	-2	37*	7.9*
COc1ccc(CN2C(=O)CC(=O)NC2=S)cc1	2	-3	38*	0	14	18	11	4
CCOc1ccc(-n2c(O)c(C=Nc3ccc(N(CC)CC)cc3)c(=O)[nH]c2=O)cc1	-1	1	0	2	.	3	.	.
CCOc1ccc2nc(N=Nc3c(O)[nH]c(=O)[nH]c3=O)sc2c1	9	8	3	-3	14	1	.	.
Cc1ccc(/C=C2\C(=O)NC(=S)N(c3ccccc3F)C2=O)s1	98*	-3	35*	6	10	3	16	8.2*
COC(=O)C1C(O)C(C)C(O)C(C)/C=C\C=C(/C)C(=O)Nc2c(C)c(OC(C)=O)c3c(c2O)C(=O)C(C)=C2OCOC(=C23)/C(C)=C/C(C)(O)C(O)C(C)C1O (stereo not drawn)	-32	-5	47*	-3	5	5	24	6.5*
CC[C@H](C(N)=O)N1CCCC1=O	.	.	1	.	.	-4	.	.
CCOC(=O)CNC(=O)N1Cc2cc(Br)ccc2-n2nncc2C1	.	.	2	.	.	-1	.	.
O=C(N/N=C/c1c(O)n(Cc2ccc(F)cc2)c(=O)[nH]c1=O)c1ccccc1O	97*	0	85*	-1	25	6	67*	26*
O=P(NS(=O)(=O)c1ccc(Br)cc1)(Oc1ccccc1)Oc1ccccc1	64	-6	73*	1	16	3	63*	25*
COc1cccc(N2C(=O)NC(=O)/C(=C/c3ccc([N+](=O)[O-])s3)C2=O)c1	-5	-3	59*	2	4	19	43*	20*
Cc1ccccc1-c1ccc2c(c1)CNCc1cnnn1-2	.	-3	1	.	.	-6	.	.
CCOC(=O)c1cccc(C2=C(CNC(=O)c3ccc([N+](=O)[O-])cc3)[C@H]3CC[C@@H](C2)N3Cc2ccccc2)c1	.	-1	3	.	.	1	.	.
Cc1ccc(S(=O)(=O)NP(=O)(Oc2ccccc2)Oc2ccccc2)cc1	3	-1	40*	6	.	-1	36*	9.7*
COC(=O)C1=C(c2ccc(C(C)=O)cc2)C[C@@H]2CC[C@H]1N2C(=O)NCc1ccc2c(c1)OCO2	1	-9	-3	2	7	0	.	.
CCCC(C)n1[nH]c(=O)c2c1NC(=O)CSC2c1ccc(OC)cc1 (stereo not drawn)	0	2	4	4	3	4	.	.
O=C(N/N=C/c1c(O)n(CCc2ccccc2)c(=O)[nH]c1=O)c1ccccc1O	.	-1	87*	-4	-13	4	65*	25*
NCCc1cc(O)c(O)cc1O	.	3	61*	.	-3	43*!	28	14*
O=C(NCP(=O)(Oc1ccccc1)Oc1ccccc1)OCc1ccccc1	.	0	69*	.	.	-1	2	-1
COc1ccc(NC(=S)N2Cc3ccccc3-n3nncc3C2)c(OC)c1	.	-6	3	.	.	0	.	.
Oc1ccc(/C=N/NP(=S)(c2ccccc2)c2ccccc2)c(O)c1O	99*	-11	37*	4	4	12	56*	28*
CCCCn1c(NS(=O)(=O)c2ccc(C)cc2)c(C(=O)OCC)c2nc3ccccc3nc21	56	-21	36*	2	-16	2	18	5.8*
O=c1[nH]c2cc(Cl)ccc2n1C1CCN(Cc2ccc(-c3nc4ccc(F)cc4nc3-c3ccccc3)cc2)CC1	.	.	11	.	.	2	.	.
COc1ccc2c3c([nH]c2c1)[C@H](C=C(C)C)N1C(=O)[C@@H]2CCCN2C(=O)[C@@H]1C3	.	.	0	.	.	-1	.	.
CC(C)(C#CC(=O)O)OOC(c1ccccc1)(c1ccccc1)c1ccccc1	6	-1	53*	2	-6	-10	57*	20*

High-throughput results from PubChem.
